# Laboratory results as given in publication PMC11006913.
# Changes are numbered by the printed parent chain.
# Legend:
# Assay in all cases: PBM; 200 nM protein, PBS
# Conditions in all cases: dsDNA, one strand shown
# [1] = target: HOXB4 (Homo sapiens, UniProt P17483 148-234)
# [2] = target: T1, VENTX (Homo sapiens, UniProt O95231 78-163, R121Q)
# T1 sequence: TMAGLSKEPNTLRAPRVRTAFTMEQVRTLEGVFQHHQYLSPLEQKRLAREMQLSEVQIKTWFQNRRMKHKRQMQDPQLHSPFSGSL
# [3] = target: HOXA4 (Homo sapiens, UniProt Q00056 201-287, W262R)
# Chain of HOXA4 (Homo sapiens, UniProt Q00056 201-287, W262R) (Q00056 201-287 W262R): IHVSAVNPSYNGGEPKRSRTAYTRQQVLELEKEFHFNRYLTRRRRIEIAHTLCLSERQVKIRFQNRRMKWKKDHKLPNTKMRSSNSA
# [4] = target: ALX4 (Homo sapiens, UniProt Q9H161 200-286)
# Chain of ALX4 (Q9H161 200-286): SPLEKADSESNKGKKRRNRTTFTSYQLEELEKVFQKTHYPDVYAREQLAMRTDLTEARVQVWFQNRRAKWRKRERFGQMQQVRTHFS
# [5] = target: PRRX1 (Homo sapiens, UniProt P54821 80-166, F113S)
# Chain of PRRX1 (Homo sapiens, UniProt P54821 80-166, F113S) (P54821 80-166 F113S): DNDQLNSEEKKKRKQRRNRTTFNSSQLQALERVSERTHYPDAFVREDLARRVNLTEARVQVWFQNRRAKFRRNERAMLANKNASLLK
# [6] = target: T2, VENTX (Homo sapiens, UniProt O95231 78-163, Y115F)
# T2 sequence: T1 sequence with Y38F, Q44R
# [7] = target: HOXB6 (Homo sapiens, UniProt P17509 132-218, K202E)
# Chain of HOXB6 (Homo sapiens, UniProt P17509 132-218, K202E) (P17509 132-218 K202E): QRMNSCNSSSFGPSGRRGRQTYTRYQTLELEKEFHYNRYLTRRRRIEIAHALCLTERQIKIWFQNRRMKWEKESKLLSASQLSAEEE
# [8] = target: HOXA2 (Homo sapiens, UniProt O43364 129-215, R185T)
# Chain of HOXA2 (Homo sapiens, UniProt O43364 129-215, R185T) (O43364 129-215 R185T): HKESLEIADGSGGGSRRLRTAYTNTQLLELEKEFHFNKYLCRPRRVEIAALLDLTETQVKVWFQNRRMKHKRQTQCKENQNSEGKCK
# [9] = target: HOXA4 (Homo sapiens, UniProt Q00056 201-287, R217L)
# Chain of HOXA4 (Homo sapiens, UniProt Q00056 201-287, R217L) (Q00056 201-287 R217L): as the sequence (Q00056 201-287 W262R) above, with R17L, R62W counted along it
# [10] = target: HOXB4 (Homo sapiens, UniProt P17483 148-234, V174I)
# Chain of HOXB4 (Homo sapiens, UniProt P17483 148-234, V174I) (P17483 148-234 V174I): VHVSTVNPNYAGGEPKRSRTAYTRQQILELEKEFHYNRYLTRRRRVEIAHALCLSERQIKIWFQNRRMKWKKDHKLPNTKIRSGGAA
# [11] = target: T3, PAX4 (Homo sapiens, UniProt O43316 9-242, R200Q)
# T3 sequence: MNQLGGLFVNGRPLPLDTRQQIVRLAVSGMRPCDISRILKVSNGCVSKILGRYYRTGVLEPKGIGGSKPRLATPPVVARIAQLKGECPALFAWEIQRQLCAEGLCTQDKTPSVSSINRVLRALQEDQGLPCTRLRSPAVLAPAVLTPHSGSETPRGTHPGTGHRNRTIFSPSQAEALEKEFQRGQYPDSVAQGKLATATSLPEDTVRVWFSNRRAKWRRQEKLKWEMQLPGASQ
# [12] = target: HOXA2 (Homo sapiens, UniProt O43364 129-215, R185K)
# Chain of HOXA2 (Homo sapiens, UniProt O43364 129-215, R185K) (O43364 129-215 R185K): as the sequence (O43364 129-215 R185T) above, with T57K counted along it
# [13] = target: HOXA4 (Homo sapiens, UniProt Q00056 201-287)
# Chain of HOXA4 (Homo sapiens, UniProt Q00056 201-287) (Q00056 201-287): as the sequence (Q00056 201-287 W262R) above, with R62W counted along it
# [14] = target: MSX2 (Homo sapiens, UniProt P35548 130-214)
# Chain of MSX2 (Homo sapiens, UniProt P35548 130-214) (P35548 130-214): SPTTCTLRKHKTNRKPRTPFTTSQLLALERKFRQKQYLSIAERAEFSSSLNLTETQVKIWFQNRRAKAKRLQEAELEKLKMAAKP
# [15] = target: MSX2 (Homo sapiens, UniProt P35548 130-214, F161Y)
# Chain of MSX2 (Homo sapiens, UniProt P35548 130-214, F161Y) (P35548 130-214 F161Y): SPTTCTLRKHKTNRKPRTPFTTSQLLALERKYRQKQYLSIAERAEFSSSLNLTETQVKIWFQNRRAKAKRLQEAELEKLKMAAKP
# [16] = target: VAX1 (Homo sapiens, UniProt Q5SQQ9 86-172, T142I)
# Chain of VAX1 (Homo sapiens, UniProt Q5SQQ9 86-172, T142I) (Q5SQQ9 86-172 T142I): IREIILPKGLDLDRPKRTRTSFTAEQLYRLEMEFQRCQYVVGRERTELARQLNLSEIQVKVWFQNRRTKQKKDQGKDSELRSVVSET
# [17] = target: HOXA4 (Homo sapiens, UniProt Q00056 201-287, W262F)
# Chain of HOXA4 (Homo sapiens, UniProt Q00056 201-287, W262F) (Q00056 201-287 W262F): as the sequence (Q00056 201-287 W262R) above, with R62F counted along it
# [18] = target: PRRX1 (Homo sapiens, UniProt P54821 80-166)
# Chain of PRRX1 (Homo sapiens, UniProt P54821 80-166) (P54821 80-166): as the sequence (P54821 80-166 F113S) above, with S34F counted along it
# [19] = target: VAX1 (Homo sapiens, UniProt Q5SQQ9 86-172, K157R)
# Chain of VAX1 (Homo sapiens, UniProt Q5SQQ9 86-172, K157R) (Q5SQQ9 86-172 K157R): as the sequence (Q5SQQ9 86-172 T142I) above, with I57T, K72R counted along it
# [20] = target: HOXB6 (Homo sapiens, UniProt P17509 132-218)
# Chain of HOXB6 (Homo sapiens, UniProt P17509 132-218) (P17509 132-218): as the sequence (P17509 132-218 K202E) above, with E71K counted along it
# Chain of HOXB4 (Homo sapiens, UniProt P17483 148-234) (P17483 148-234): as the sequence (P17483 148-234 V174I) above, with I27V counted along it
Sequence,binding signal [1],binding signal [2],binding signal [3],binding signal [4],binding signal [5],binding signal [6],binding signal [7],binding signal [8],binding signal [9],binding signal [10],binding signal [11],binding signal [12],binding signal [13],binding signal [14],binding signal [15],binding signal [16],binding signal [17],binding signal [18],binding signal [19],binding signal [20]
TAATTATA,"13.5 upbm affinity estimate (log intensity, higher = more binding, comparable within an allelic series)","11.9 upbm affinity estimate (log intensity, higher = more binding, comparable within an allelic series)","10.8 upbm affinity estimate (log intensity, higher = more binding, comparable within an allelic series)","14.3 upbm affinity estimate (log intensity, higher = more binding, comparable within an allelic series)","11.8 upbm affinity estimate (log intensity, higher = more binding, comparable within an allelic series)","11.8 upbm affinity estimate (log intensity, higher = more binding, comparable within an allelic series)","10.3 upbm affinity estimate (log intensity, higher = more binding, comparable within an allelic series)","13.6 upbm affinity estimate (log intensity, higher = more binding, comparable within an allelic series)","12.7 upbm affinity estimate (log intensity, higher = more binding, comparable within an allelic series)","14.3 upbm affinity estimate (log intensity, higher = more binding, comparable within an allelic series)","12.1 upbm affinity estimate (log intensity, higher = more binding, comparable within an allelic series)","13.7 upbm affinity estimate (log intensity, higher = more binding, comparable within an allelic series)","14.2 upbm affinity estimate (log intensity, higher = more binding, comparable within an allelic series)","14 upbm affinity estimate (log intensity, higher = more binding, comparable within an allelic series)","13.6 upbm affinity estimate (log intensity, higher = more binding, comparable within an allelic series)","13.4 upbm affinity estimate (log intensity, higher = more binding, comparable within an allelic series)","12.1 upbm affinity estimate (log intensity, higher = more binding, comparable within an allelic series)","13.6 upbm affinity estimate (log intensity, higher = more binding, comparable within an allelic series)","13.4 upbm affinity estimate (log intensity, higher = more binding, comparable within an allelic series)","12.3 upbm affinity estimate (log intensity, higher = more binding, comparable within an allelic series)"
AATTAATG,"13.4 upbm affinity estimate (log intensity, higher = more binding, comparable within an allelic series)","12 upbm affinity estimate (log intensity, higher = more binding, comparable within an allelic series)","10.6 upbm affinity estimate (log intensity, higher = more binding, comparable within an allelic series)","14 upbm affinity estimate (log intensity, higher = more binding, comparable within an allelic series)","11.3 upbm affinity estimate (log intensity, higher = more binding, comparable within an allelic series)","11.8 upbm affinity estimate (log intensity, higher = more binding, comparable within an allelic series)","10.1 upbm affinity estimate (log intensity, higher = more binding, comparable within an allelic series)","13 upbm affinity estimate (log intensity, higher = more binding, comparable within an allelic series)","12.5 upbm affinity estimate (log intensity, higher = more binding, comparable within an allelic series)","14 upbm affinity estimate (log intensity, higher = more binding, comparable within an allelic series)","12.3 upbm affinity estimate (log intensity, higher = more binding, comparable within an allelic series)","13.5 upbm affinity estimate (log intensity, higher = more binding, comparable within an allelic series)","14.1 upbm affinity estimate (log intensity, higher = more binding, comparable within an allelic series)","13.5 upbm affinity estimate (log intensity, higher = more binding, comparable within an allelic series)","13.2 upbm affinity estimate (log intensity, higher = more binding, comparable within an allelic series)","12.9 upbm affinity estimate (log intensity, higher = more binding, comparable within an allelic series)","11.9 upbm affinity estimate (log intensity, higher = more binding, comparable within an allelic series)","13.4 upbm affinity estimate (log intensity, higher = more binding, comparable within an allelic series)","12.8 upbm affinity estimate (log intensity, higher = more binding, comparable within an allelic series)","12.2 upbm affinity estimate (log intensity, higher = more binding, comparable within an allelic series)"
AATAATTA,"13.5 upbm affinity estimate (log intensity, higher = more binding, comparable within an allelic series)","12 upbm affinity estimate (log intensity, higher = more binding, comparable within an allelic series)","10.9 upbm affinity estimate (log intensity, higher = more binding, comparable within an allelic series)","14.2 upbm affinity estimate (log intensity, higher = more binding, comparable within an allelic series)","11.7 upbm affinity estimate (log intensity, higher = more binding, comparable within an allelic series)","11.8 upbm affinity estimate (log intensity, higher = more binding, comparable within an allelic series)","10.2 upbm affinity estimate (log intensity, higher = more binding, comparable within an allelic series)","13.5 upbm affinity estimate (log intensity, higher = more binding, comparable within an allelic series)","12.7 upbm affinity estimate (log intensity, higher = more binding, comparable within an allelic series)","14.2 upbm affinity estimate (log intensity, higher = more binding, comparable within an allelic series)","12.2 upbm affinity estimate (log intensity, higher = more binding, comparable within an allelic series)","13.6 upbm affinity estimate (log intensity, higher = more binding, comparable within an allelic series)","14.2 upbm affinity estimate (log intensity, higher = more binding, comparable within an allelic series)","14 upbm affinity estimate (log intensity, higher = more binding, comparable within an allelic series)","13.6 upbm affinity estimate (log intensity, higher = more binding, comparable within an allelic series)","13.4 upbm affinity estimate (log intensity, higher = more binding, comparable within an allelic series)","12.2 upbm affinity estimate (log intensity, higher = more binding, comparable within an allelic series)","13.5 upbm affinity estimate (log intensity, higher = more binding, comparable within an allelic series)","13.4 upbm affinity estimate (log intensity, higher = more binding, comparable within an allelic series)","12.3 upbm affinity estimate (log intensity, higher = more binding, comparable within an allelic series)"
GATAATTA,"13.8 upbm affinity estimate (log intensity, higher = more binding, comparable within an allelic series)","12.5 upbm affinity estimate (log intensity, higher = more binding, comparable within an allelic series)","11 upbm affinity estimate (log intensity, higher = more binding, comparable within an allelic series)","14.4 upbm affinity estimate (log intensity, higher = more binding, comparable within an allelic series)","12 upbm affinity estimate (log intensity, higher = more binding, comparable within an allelic series)","12.3 upbm affinity estimate (log intensity, higher = more binding, comparable within an allelic series)","10.2 upbm affinity estimate (log intensity, higher = more binding, comparable within an allelic series)","13.9 upbm affinity estimate (log intensity, higher = more binding, comparable within an allelic series)","13.1 upbm affinity estimate (log intensity, higher = more binding, comparable within an allelic series)","14.5 upbm affinity estimate (log intensity, higher = more binding, comparable within an allelic series)","12.4 upbm affinity estimate (log intensity, higher = more binding, comparable within an allelic series)","13.8 upbm affinity estimate (log intensity, higher = more binding, comparable within an allelic series)","14.3 upbm affinity estimate (log intensity, higher = more binding, comparable within an allelic series)","14.1 upbm affinity estimate (log intensity, higher = more binding, comparable within an allelic series)","13.7 upbm affinity estimate (log intensity, higher = more binding, comparable within an allelic series)","13.8 upbm affinity estimate (log intensity, higher = more binding, comparable within an allelic series)","12.6 upbm affinity estimate (log intensity, higher = more binding, comparable within an allelic series)","13.7 upbm affinity estimate (log intensity, higher = more binding, comparable within an allelic series)","13.7 upbm affinity estimate (log intensity, higher = more binding, comparable within an allelic series)","12.5 upbm affinity estimate (log intensity, higher = more binding, comparable within an allelic series)"
